# Reference: PubChem BioAssay AID686979 (National Center for Advancing Translational Sciences (NCATS), 2013)
# Screen size: about 420,000 compounds; about 50,000 (12%) were called active. About 26% were inconclusive and are not listed. The list comes from a sample in which actives are over-represented; it also holds similar structures and randomly drawn compounds. Unmarked numbers belong to inactive results. The call rests on the fitted dose curve; in most records, active means well fitted inhibition curve with a large enough effect; inconclusive means small, poorly fitted or top-dose-only effect; inactive means flat fitted curve, though single readings scatter.
# Experiment: qHTS for Inhibitors of human tyrosyl-DNA phosphodiesterase 1 (TDP1): qHTS in cells in presence of CPT; further: nearly all actives have a fitted effect of over 55% in size
# Conditions: chicken DT40 Tdp1-/-;hTDP1 cells + 20 nM CPT, ATP luminescence, 48 h; series mostly up to 46.2 µM; activity change, negative = growth inhibition: at the top concentration
# In short: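 Chicken DT40 Tdp1-/- cells complemented with human TDP1, 400 cells/well, exposed to compounds plus 20 nM camptothecin for at least 48 h at 37 C; viability read as ATP content by CellTiter-Glo luminescence.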
# On the % scale 0 is the no-effect control and ±100 the full control effect; potency means the concentration at half of the fitted maximal effect.
SMILES,"activity change, negative = growth inhibition",Potency
CN(C)c1ccc(-c2nnc(-c3cccnc3)o2)cc1,-14.5%,–
Cc1ccc(Cl)cc1NC(=S)N(CCN(C)C)Cc1cccs1,-27.7%,–
COc1ccc(CC(=O)Nc2nnc3n2CCS3)cc1OC,-12.5%,–
CC(C)=NN1C(=O)c2ccccc2NC1(C)C,33%,–
O=C1CC(C(=O)O)NC(=S)N1 (stereo not drawn),31.6%,–
Cc1nc(NCCN)c(C#N)c2c1COC(C)(C)C2,-10.5%,–
CC(C)(C)c1ccc(C(=O)NCC(c2ccco2)S(=O)(=O)c2ccc(F)cc2)cc1 (stereo not drawn),–,20.6 µM (active)
O=C(CSC1CC(=O)N(CCc2ccccc2)C1=O)Nc1ccc(Cl)cc1 (stereo not drawn),-10.4%,–
CCOc1ccc(NC(=O)c2cccc3c2C(=O)N(CC2CCCO2)C3)cc1 (stereo not drawn),-6.22%,–
COc1ccc(OCC(=O)N2CCOCC2)cc1,-13.8%,–
CCOC(=O)N1CCN(C(c2ccnc3ccccc23)c2nnnn2-c2c(C)cccc2C)CC1 (stereo not drawn),-13.3%,–
CCOc1ccccc1NC(=O)Cn1ncc2ccc([N+](=O)[O-])cc21,-25.4%,–
COc1cc2c(cc1OC)/C(=C/C(=O)c1ccc(NC(C)=O)cc1)NCC2,-0.215%,–
COc1cc(/C=N/Nc2nc3ccccc3s2)ccc1O,–,1.46 µM (active)
CCOc1ccc(CC(=O)NCCS(=O)(=O)N2CCN(c3ccccc3)CC2)cc1,-20.6%,–
CCC/C(C)=N\Nc1nc2c(c(=O)n(C)c(=O)n2C)n1C,–,18.4 µM (active)
Cc1ccc(F)cc1NC(=O)N1CCCN(c2ccc(C(F)(F)F)cn2)CC1,-23.3%,–
Nc1ccc(-n2nncc2-c2ccco2)cc1,-18.1%,–
Cc1ccc(-c2csc(-c3c[nH]c4ccccc34)n2)cc1,–,16.4 µM (active)
COc1ccc(-c2cc(C(F)(F)F)nc(S(C)(=O)=O)n2)cc1OC,–,2.06 µM (active)
COc1ccc(N2CCN(C(=O)C3CCN(C(=O)c4ccccc4Cl)CC3)CC2)cc1,-14.8%,–

SMILES,"activity change, negative = growth inhibition",Potency
CCCNC(=O)C1(C)CCN(C(=O)c2ccc(F)cc2Cl)C1 (stereo not drawn),-2.93%,–
COc1cccc(CNC(=O)CSc2c3c(nc4cc(Cl)ccc24)CCCC3)c1,–,23.1 µM (active)
COc1ccc(CCNC(=O)COC(=O)c2cnc(Cl)c(Cl)c2)cc1,-10.5%,–
COc1ccc(NC(=O)N(C)C[C@H]2Oc3ccc(NC(=O)C4CC4)cc3C(=O)N([C@H](C)CO)C[C@@H]2C)cc1,4.69%,–
CCc1ccc(NC(=O)CN2C(=O)COc3ccc(S(=O)(=O)N4CCCC4)cc32)cc1,-26.2%,–
COc1ccc(-c2ccc(C(=O)NC(C)C)c3occc23)c(C)c1,–,14.6 µM (active)
O=C(COc1coc(CN2CCN(c3ccccc3F)CC2)cc1=O)N1CCc2ccccc21,-16.5%,–
O=C(Cc1ccc([N+](=O)[O-])cc1)N/N=C/c1ccco1,-7.38%,–
COc1ccccc1Oc1ccc(N2CC(C(=O)OCC(=O)c3ccc(F)cc3)CC2=O)cc1 (stereo not drawn),-3.16%,–
COc1cc(OC)cc(C(=O)NNC(=O)CNC(=O)c2ccc(Br)o2)c1,21.2%,–
COc1ccc(C(=NN)c2ccc(OC)cc2)cc1,4.73%,–
Cc1nc(C)c(-c2csc(NCCc3ccccc3)n2)s1,–,14.6 µM (active)
Cn1c(=O)sc2cc(NS(=O)(=O)c3ccc(C(C)(C)C)cc3)ccc21,-14%,–
Cc1ccc(C(=O)N2CCN(C(=O)N3CCOCC3)CC2)cc1,-0.646%,–
O=C(Nc1ccc(F)cc1)C(=O)c1cn(CC(=O)N2CCOCC2)c2ccccc12,0.0894%,–
CCCOc1ccc(N2CC(C(=O)Nc3ccccn3)CC2=O)cc1 (stereo not drawn),-0.824%,–
O=C(OCC(=O)N1CCCCC1)c1ccc(OC(F)(F)F)cc1,-5.48%,–
Cc1ccc(N(CC(=O)NCc2ccc(Cl)cc2)S(=O)(=O)N(C)C)cc1,-2.04%,–
COc1cc2c(cc1OC)C(/C=C/c1ccco1)=NCC2,–,23.1 µM (active)
CCOC(=O)c1c(C)n(C)c2ccc(OC)c(NC(=O)CN3CCC4(CC3)OCCO4)c12,-14.4%,–
O=C(Nc1ccccc1F)c1ccc(S(=O)(=O)N2CCCCCC2)cc1,-28.5%,–

SMILES,"activity change, negative = growth inhibition",Potency
Cc1ccsc1C(=O)NNC(=O)COc1ccc(Br)cc1,-25.4%,–
COc1ccc(Nc2cc(=O)n(-c3ccccc3)c3c2c(=O)n(C)c(=O)n3C)cc1,16%,–
COc1cccc(CNc2nc(NCc3ccccc3OC)nc3ccsc23)c1,–,9.2 µM (active)
COC(=O)c1ccc(CSc2nc3cc(Cl)ccc3o2)cc1,-6.06%,–
Nc1cccc(-c2cncc(N3CCN(Cc4ccccn4)CC3)n2)c1,-23.8%,–
COc1cccc(/C=C2/SC(=S)N(CC(=O)NC3C=CS(=O)(=O)C3)C2=O)c1 (stereo not drawn),-24.6%,–
O=C(O)c1ccc(Nc2nc(-c3ccccc3)c3cc(Br)ccc3n2)cc1,0.528%,–
Cc1ccc(NC(=O)c2cccnc2C(=O)Nc2ccc(C)cc2)cc1,-2.57%,–
CC(C)OC(=O)CC(=O)CC(O)c1cccc([N+](=O)[O-])c1 (stereo not drawn),-7.73%,–
CC1(C(=O)OCC(=O)Nc2ncc(Cl)cc2Cl)CC1(Cl)Cl (stereo not drawn),2.88%,–
O=S(=O)(NCCc1ccncc1)c1ccccc1,-7.23%,–
N#C/C(=C(/O)COC(=O)COc1ccc(Cl)cc1)c1nc2ccccc2[nH]1,–,4.11 µM (active)
CCn1cc(C(=O)NC2CCCCCC2)c(=O)c2cc(S(=O)(=O)N3CCCCC3)ccc21,–,29.1 µM (active)
COCCCN1C(=O)C(=O)/C(=C(/O)c2ccc(S(=O)(=O)N3CCOCC3)cc2)C1c1ccc(F)cc1 (stereo not drawn),-34%,–
Cc1cc(C)c(C(N)=O)c(Cl)n1,-4.65%,–
CC(=O)Nc1ccccc1Sc1ccc2c3c(cccc13)C(=O)N(c1ccc(C)cc1)C2=O,–,11.6 µM (active)
CCCCN(CC)C(=S)Nc1ccc2nc3n(c(=O)c2c1)CCCCC3,-21.8%,–
Cc1ccc(S(=O)(=O)N(Cc2ccccc2)c2ccccn2)cc1[N+](=O)[O-],6.32%,–
CCOc1cc(/C=C2/C(=N)N3OC(C)=CC3=NC2=O)ccc1OC,0.826%,–
COc1ccccc1CNS(=O)(=O)c1ccc2c(c1)NC(=O)CS2,-27.9%,–
c1ccc(-c2c[nH]c(-c3ccccc3)c2)cc1,13.2%,–
